High-throughput results as filed in PubChem BioAssay.
Pf growth 96h – Primary qHTS for delayed death inhibitors of the malarial parasite plastid, 96 hour incubation; P. falciparum luciferase reporter growth, 96 h; Potency, µM (doses to about 28.7 µM), for the others: at the top dose activity change, negative = inhibition, hits mostly inhibitors; 320,000 tested, 6.9% active; also: potency is read from the fitted curve at half-maximal effect; % is scaled to controls: 0 for no effect and ±100 for the full control effect
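96 h incubation, 37 C, 5% CO2, of luciferase-reporter P. falciparum-infected RBCs (2% hematocrit, 0.05% parasitemia final) with test compounds; endpoint luminescence.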
CHX counter – Cycloheximide Counterscreen for Small Molecule Inhibitors of Shiga Toxin; cell reporter, cycloheximide protein synthesis inhibition counterscreen; max response, %; 300,000 tested, 12% active; in the data active = max response mostly above about 13%, no sharp cut-off; inactive = mostly below about 14%; also: read at 38.3 µM for the half of the compounds with a filed dose; 0% is about no effect
Lassa entry inh – qHTS for Inhibitors of binding or entry into cells for Lassa Virus | Lassa virus pseudotype entry inhibition, cell reporter | Potency, µM (titrated, usually from 37.9 µM), for the others: at the top dose activity change, negative = inhibition, actives largely listed as inhibitors | 300,000 tested, 1.2% active; calls by dose curve; tested in HEK293 cells; also: potency is read from the fitted curve at half-maximal effect; % is scaled to controls: 0 for no effect and ±100 for the full control effect; nearly all actives have a fitted effect of over 50% in size
Shiga inhibitor – A qHTS for Small Molecule Inhibitors of Shiga Toxin | AID 2315, 2010 | 290,000 tested, 9.2% active | Vero cells, Shiga toxin protein synthesis inhibition reporter | inhibition, % at 38.7 µM; in the data active = inhibition mostly above about 28%, no sharp cut-off; inactive = mostly below about 43%; also: 0% is about no effect
Pf growth 48h – Primary qHTS for delayed death inhibitors of the malarial parasite plastid, 48 hour incubation; P. falciparum luciferase growth in erythrocytes, 48 h; Potency, µM (highest dose often 28.7 µM), inactives show top-dose activity change, negative = inhibition, hits mostly inhibitors; 310,000 tested, 5.9% active; also: potency is read from the fitted curve at half-maximal effect; % is scaled to controls: 0 for no effect and ±100 for the full control effect
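Erythrocytes infected with P. falciparum carrying an integrated firefly luciferase reporter (2% hematocrit, 0.1% parasitemia final) were exposed to compounds in RPMI 1640 with 0.5% Albumax at 37 C, 5% CO2. Growth inhibition was scored as reduced luminescence.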
Marburg entry inh – qHTS for inhibitors of binding or entry into cells for Marburg Virus; Marburg virus pseudotyped entry inhibition, cell reporter; Potency, µM (top dose mostly 37.8 µM), for the others: top-dose activity change, negative = inhibition, usual class: inhibitors; 300,000 tested, 1.8% active; AID 540276, 2011; calls by dose curve; tested in HEK293 cells; also: potency is read from the fitted curve at half-maximal effect; % is scaled to controls: 0 for no effect and ±100 for the full control effect
Numbers without * were called inactive; u = inconclusive; x = no result given; + = active, no number; [ ] = remark or other dose. A selection: hits, their analogues and other compounds. The true share with any hit is near 19%. Unless noted, calls follow the shape of the dose curve; as a rule, active = well fitted inhibition curve with a large enough effect; inconclusive = small, poorly fitted or top-dose-only effect, or another doubt; inactive = no such curve, though single readings can be large or run the other way.

SMILES	Pf growth 96h	CHX counter	Lassa entry inh	Shiga inhibitor	Pf growth 48h	Marburg entry inh
Cc1ccc(OCc2ccc(C(=O)NN)o2)cc1C	39.7%	26.4*	x	31.1	-5.4%	x
COc1cc(OC)c(NC(=O)c2ccccc2F)cc1Cl	9.2%	3.7	x	30.5	17.9%	x
O=S(=O)(c1ccc(F)cc1)N1CCN(C(=S)NCCc2ccccc2)CC1	u	-1.4	-14.4%	-13.8	1.85µM*	0.5%
COc1ccc(C(=O)/C=C/c2cn(CC(O)CN3CCN(C)CC3)c3ccccc23)cc1OC (configuration not stated)	11.7µM*	-1.6	-24.8%	-1.8	4.65µM*	u
Nc1nn(-c2ccccc2)c(N)c1N=Nc1ccc2c(c1)OCO2	236.0%	43.8*	u	+	158.7%	8.91µM*
CC1=Nc2ccccc2N=C(N)C1c1ccccc1 (configuration not stated)	12.3%	40.2*	u	66.9*	62.5%	-17.9%
COc1ccccc1CCNC(=O)C(=O)NCC1OCCN1S(=O)(=O)c1ccc(Br)cc1 (configuration not stated)	-20.2%	-2.3	-5.7%	-4.2	u	0.3%
CCOc1ccc(C2CC(=O)NC(SC)=C2C#N)cc1 (configuration not stated)	-23.2%	-5.7	x	-6.9	x	x
CN(C)/C=C/C(=O)c1ccc(Cl)cc1Cl	32.3%	17.4	-21.2%	11.2	5.7%	2.6%[46.1 µM]
Oc1[nH]c2ccc(Br)cc2c1N=Nc1ccc(F)cc1	43.0%	14.2	28.8%[46.1 µM]	45.0	35.5%	23.8%[46.1 µM]
CCCCN(C)C1CCN(C(=S)Nc2cccc(OC)c2)CC1	-22.6%	1.5	-3.1%[46.1 µM]	-12.1	-8.3%	-27.9%[46.1 µM]
COc1nc(N)nc(NC23CC4CC(CC(C4)C2)C3)n1	16.5%	15.4*	u	20.6*	u	-3.8%
c1ccc(Cc2nc3ccccc3n2Cc2ccccc2)cc1	u	-0.9	-3.7%	-12.6	u	u
COc1cccc(-n2c(/C=C\c3ccc(Cl)cc3)nc3ccccc3c2=O)c1	x	x	-15.6%[46.1 µM]	x	x	x
CCOc1ccc(N(CC(=O)Nc2ccccc2Cl)S(C)(=O)=O)cc1	u	28.1*	x	74.1*	0.0%	x
CCOC(=O)C1(Cc2cccc(OC)c2)CCN(C/C=C/c2ccccc2)CC1	u	-6.7	u	-2.1	u	7.94µM*
N#Cc1ccccc1NC(=O)COC(=O)c1ccc2c(c1)OCCO2	34.2%	19.3*	8.0%	29.2	71.0%	9.1%
COc1ccc(/C=N/NC(=O)c2cccnc2)c(C(=O)O)c1OC	67.6%	8.0	x	36.1	9.2%	x
O=C(Nc1cc2c(cc1Cl)OCCO2)c1ccco1	229.5%	27.8*	-0.6%	92.6*	213.7%	u
NC(=O)CC(NC(=O)c1ccccc1)c1ccc(NCc2ccccc2)c([N+](=O)[O-])c1 (configuration not stated)	9.28µM*	8.6	x	7.3	u	x
O=C(Nc1nccs1)C(=O)c1c[nH]c2ccccc12	x	70.7*	u	145.8*	-25.7%	u
COc1cc(/C=N/Nc2nc3ccccc3[nH]2)cc(Br)c1OCC(=O)N(C)C	0.465µM*	37.1*	u	138.8*	0.465µM*	-22.0%
Cc1ccc(/C(N)=N/OC(=O)Oc2ccccc2)cc1	9.2%	-3.2	11.6%	22.4	x	4.6%
COc1ccc(C(=O)NC(=S)Nc2nc(-c3ccc(OC)c(Br)c3)cs2)cc1Br	u	4.5	x	4.8	u	x
Cc1cccc(-c2nc(-c3ccc4c(c3)[nH]c(=O)n4C)no2)c1	x	x	25.0%[46.1 µM]	x	x	x
SMILES	Pf growth 96h	CHX counter	Lassa entry inh	Shiga inhibitor	Pf growth 48h	Marburg entry inh
COc1ccc(OCC(=O)Nc2cc(OC)cc(OC)c2)cc1	37.9%	-2.3	8.2%	-11.1	x	6.6%
S=c1[nH]nc(-c2ccc3ccccc3n2)n1-c1cc(Cl)cc(Cl)c1	4.15µM*	-0.9	-6.5%	-7.1	12.1%	-17.4%
Cc1[nH]c2ccccc2c1C1(O)C(=O)Nc2ccc(Cl)cc21 (configuration not stated)	x	x	-4.3%[46.1 µM]	x	x	-22.7%[46.1 µM]
COc1ccccc1NS(=O)(=O)c1cc(NC(=O)COc2ccccc2)ccc1N1CCOCC1	x	x	-18.0%	x	x	u
COc1ccccc1NS(=O)(=O)c1cc(NC(=O)Nc2cccc(C)c2)ccc1N1CCCCC1	3.7µM*	-2.4	-12.0%	15.8	3.7µM*	u
COc1c(O)cc2oc(-c3ccc(O)cc3)cc(=O)c2c1O	-6.5%	12.9*	x	51.4*	367.8%	x
O=C(/C=C/c1cccs1)N1CCN(c2ccc(O)cc2)CC1	u	11.3	u	30.9	-23.1%	u
CC1CCCN(c2cc3c(cc2F)c(=O)c(S(=O)(=O)c2cccc(Cl)c2)cn3C)C1 (configuration not stated)	x	x	-4.7%[46.1 µM]	x	x	x
Cc1cc(=O)n2c3ccccc3n(CC(O)CN3CCCC3)c2c1C#N (configuration not stated)	u	-1.3	u	14.9	u	-28.0%
S=C(Nc1nc2c(s1)CCCC2)NC1CC1	0.0%	52.4*	-3.1%[46.1 µM]	76.6*	u	u
CC(C)(C)c1cc[n+](/C(C(=S)Nc2ccccc2F)=C(/[O-])c2ccc3c(c2)OCCO3)cc1	u	22.8*	12.3%	50.4	u	-5.4%[46.1 µM]
O=C(NCc1ccccc1OC(F)(F)F)C1CCC(=O)N(CCc2ccccn2)C1 (configuration not stated)	x	x	4.6%	x	x	17.6%
CCC1CCCCN1C(=O)COC(=O)c1cc(Br)ccc1Cl (configuration not stated)	3.1%	-2.7	15.3%[46.1 µM]	12.6	-4.0%	1.1%[46.1 µM]
C=CCNC(=O)c1nc2ccccc2s1	142.6%	50.9*	11.7%	118.4*	223.4%	0.3%
C=CCNC(=S)N1CCC(C(=O)c2ccc(C)cc2)CC1	16.0%	-2.7	12.6%[46.1 µM]	5.6	6.2%[0.00184 µM]	-11.2%[46.1 µM]
COC(=O)Cc1[nH]n(-c2nc3ccccc3s2)c(=O)c1C(C)=Nc1ccc(C)cc1	6.7%	35.3*	u	92.8*	-31.7%	u
Cc1ccccc1/C(N)=N/OC(=O)c1cccs1	64.3%	27.1*	-19.5%	61.0*	10.4%	16.9%
COc1ccc2oc(-c3ccc(C)c(NC(=O)c4ccc(N5CCCCC5)c([N+](=O)[O-])c4)c3)nc2c1	x	x	-22.8%[46.1 µM]	x	x	-6.7%[46.1 µM]
COc1cccc(C(=O)CSc2nnnn2C)c1	8.6%	-2.6	5.4%	19.4	3.8%	-0.4%[46.1 µM]
COc1ccccc1NC(=O)COc1ccc(Br)cc1CO	1.9%	21.4	-15.0%	14.9	x	-6.8%
COCCNc1c2c(nc3ccccc13)CCC2	9.28µM*	-1.3	6.1%[46.1 µM]	-16.9	u	u
CC1CCN(C(=O)Cn2cc(SCC(=O)NCc3ccc(F)cc3)c3ccccc32)CC1	x	x	0.7%[46.1 µM]	x	x	x
COc1ccc(-c2cc3c(=O)n(CC(=O)NCCCc4ccccc4)ncn3n2)cc1	u	16.2*	x	26.3*	134.3%	x
CCOc1ccccc1NC(=S)/C(=C(\[O-])c1ccc2c(c1)OCCO2)[n+]1ccc(CC)cc1	2.33µM*	7.2	11.6%	-13.7	x	7.3µM*
N#CC(C#N)=c1ccc2c(c1)NC1(CCCCC1)N=2	u	36.8*	u	64.7*	u	u
Cc1ccc(NC(=O)NC2CCCCCCC2)c(C)c1	25.1%	-1.0	x	-12.6	18.4%	x
